Shown is part of a subset that was picked to be rich in hits.
CHX counter – Cycloheximide Counterscreen for Small Molecule Inhibitors of Shiga Toxin | cell reporter, cycloheximide protein synthesis inhibition counterscreen | max response, % | hit rate 12% among 300,000; in the data active = max response mostly above about 13%, no sharp cut-off; inactive = mostly below about 14%; note: read at 38.3 µM for the half of the compounds with a filed dose
Shiga toxin inh – A qHTS for Small Molecule Inhibitors of Shiga Toxin; inhibition, % at 38.7 µM; Vero cells, Shiga toxin protein synthesis inhibition reporter; hit rate 9.2% among 290,000; in the data active = inhibition mostly above about 28%, no sharp cut-off; inactive = mostly below about 43%
FBPA Giardia inh – qHTS Assay for Inhibitors of Fructose-1,6-bisphosphate Aldolase from Giardia Lamblia; A8B2U2; purified Giardia FBPA; Potency, µM (titrated, usually from 59.6 µM), hits mostly inhibitors; hit rate 0.71% among 290,000; note: nearly all actives have a fitted effect of over 55% in size
Target sequence (A8B2U2 whole entry, looked up): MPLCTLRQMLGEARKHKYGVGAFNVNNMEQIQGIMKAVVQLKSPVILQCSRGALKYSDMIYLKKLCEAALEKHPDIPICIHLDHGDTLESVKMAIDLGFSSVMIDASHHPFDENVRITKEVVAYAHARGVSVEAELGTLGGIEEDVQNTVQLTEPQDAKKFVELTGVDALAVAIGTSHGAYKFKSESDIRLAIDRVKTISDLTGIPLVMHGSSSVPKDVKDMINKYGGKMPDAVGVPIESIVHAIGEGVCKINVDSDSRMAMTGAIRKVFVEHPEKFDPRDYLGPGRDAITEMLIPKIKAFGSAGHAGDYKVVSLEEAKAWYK
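Giardia FBPA (40 nM reagent) was preincubated 10 min at RT with compound (up to 57.5 uM final), then substrate plus GAPDH/TPI/NAD/arsenate coupling system with diaphorase/resazurin was added; resorufin fluorescence (525/598 nm) was read after 20 min.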
Sm TGR inh – qHTS Assay for the Inhibitors of Schistosoma Mansoni Peroxiredoxins; Schistosoma mansoni thioredoxin glutathione reductase (TGR), Q962Y6; purified TGR, DTNB reduction, TNB absorbance 405 nm; Potency, µM (doses to about 114 µM), hits mostly inhibitors; hit rate 3% among 360,000; AID 485364, 2010; note: nearly all actives have a fitted effect of over 60% in size
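Kinetic colorimetric format: TGR-catalysed, NADPH-driven DTNB reduction monitored via TNB absorbance. Enzyme dispensed at 20 nM; compound exposure 15 min at room temperature before reaction start.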
LmPK inhibitor – qHTS Assay for Inhibitors of Leishmania Mexicana Pyruvate Kinase (LmPK). Q27686. purified LmPK, Kinase-Glo ATP luminescence, 1 h. Potency, µM (series often up to 57.5 µM), usual class: inhibitors. hit rate 0.37% among 290,000. AID 1721, 2009
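In 50 mM imidazole pH 7.2 with 7 mM MgCl2, LmPK (0.1 nM) turned over PEP (0.5 mM) and ADP (0.1 mM) for 1 h at room temperature. Luciferase read-out of ATP.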
Tb PYK inh – qHTS of Trypanosoma Brucei Inhibitors; pyruvate kinase (Trypanosoma brucei), Q57TT1; TbPYK enzyme, Kinase-Glo Plus ATP luminescence, 45 min; Potency, µM (series often up to 76.8 µM), usual class: inhibitors; hit rate 0.12% among 410,000; note: nearly all actives have a fitted effect of over 50% in size
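In this concentration-response screen, enzyme-free wells defined baseline while DMSO plates tracked drift. Each reaction combined TbPYK, substrate, compound and 130 uM ADP for 45 min at room temperature. Kinase-Glo Plus luminescence gave the signal.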
Hits are given with their value; - = inactive; ? = inconclusive; . = no result shown; [ ] = another dose, or the depositor's remark. Unless noted, calls come from the whole dose curve; as a rule, active = well fitted curve in the direction sought with a large enough effect; inconclusive = small, poorly fitted or top-dose-only effect, or another doubt; inactive = no such curve, though single readings can be large; an effect the other way counts as inactive or inconclusive.

SMILES | CHX counter | Shiga toxin inh | FBPA Giardia inh | Sm TGR inh | LmPK inhibitor | Tb PYK inh
O=C(N/N=C/c1cc2c(cc1[N+](=O)[O-])OCO2)c1cccnc1 | - | - | - | - | - | -
O=C(CCc1ccccc1)NC(=S)Nc1ccc(S(=O)(=O)N2CCOCC2)cc1 | - | - | - | - | - | -
O=C(c1ccc(Cl)c(S(=O)(=O)N2CCOCC2)c1)N1CCc2ccccc2C1 | . | . | . | . | . | -
O=C1/C(=C/c2cccs2)COc2ccccc21 | 34 | 93 | - | - | 14µM | -
CC(C)c1cnc2c(c1SCC(=O)N1CCCCC1)c(=O)n(C)c(=O)n2C | . | . | . | - | . | ?
CCCCN(C)Cc1c(C)[nH]c2ccccc2c1=O | - | - | - | - | - | -
CC(CNC(=O)c1ccc2nc(Cc3ccccc3)oc2c1)c1ccccc1 (configuration not stated) | . | . | . | - | . | -
COc1ccc(NC(=O)c2[nH]nc3c2CSc2ccccc2-3)c(OC)c1 | . | . | . | - | . | -
COc1cc(OC)cc(-c2nc3nc(C)c(CCC(=O)Nc4ccc(F)cc4F)c(C)n3n2)c1 | . | . | . | - | . | -
COc1ccc(CNC(=O)NC2CCCCC2)cc1 | 25.9 | 32.7 | - | - | - | -
CCc1ccc(C2=NN(C(C)=O)C(c3ccco3)C2)cc1 (configuration not stated) | 34 | 79 | - | - | 16µM | -
CC(C)COc1ccc(C(=O)OCCN2CCCCC2)cc1 | - | 37.1 | - | - | - | -
O=C(N/N=C/c1ccc([N+](=O)[O-])cc1)c1cccc2cc[nH]c12 | 16 | - | - | - | - | -
CC1=CC(C)C2(COC(=O)Nc3ccccc3)COC(C)C1C2C (configuration not stated) | 13 | - | - | - | - | -
Cc1cc(-c2nc3ccccc3[nH]2)ccc1N | - | 144 | - | - | 16µM | -
Cn1c(O)c(N=NC(=O)c2ccccc2O)c2ccccc21 | 37 | 62 | - | - | - | ?
O=C(O)c1cncc(C#CCC2CCCCC2)c1 | 77.0 | 89.6 | ? | - | - | -
CCOC(=O)c1c(/C=N/Nc2ccccc2)c2sc(C)cc2n1C | . | . | . | 22.4µM | . | .
CCCCC12CN3CC(C)(CN(C1)C3c1c(C)[nH]c(=O)[nH]c1=O)C2=O (configuration not stated) | . | . | . | - | . | -
Cc1ccccc1C(=O)Nc1c(C)nc2ccccn2c1=O | . | . | . | - | . | -
CCOc1ccc2[nH]c3c(NCCN(C)C)ncnc3c2c1 | - | - | - | - | - | .
COc1cc2c(cc1NC(=O)C(C)Sc1ccc(NC(C)=O)cc1)oc1ccccc12 (configuration not stated) | 21 | - | - | - | - | -
COc1ccc(-c2noc(CSc3nnc(-c4ccncc4)n3-c3ccc(C)cc3)n2)cc1OC | . | . | . | - | . | -
Cc1ccc(-n2c(-c3ccco3)n[nH]c2=S)cc1 | - | - | - | - | ? | 6.3µM
CCn1cc2nc(SCc3ccc(F)cc3)n(CCc3ccccc3)c(=O)c2n1 | . | . | . | - | . | -
SMILES | CHX counter | Shiga toxin inh | FBPA Giardia inh | Sm TGR inh | LmPK inhibitor | Tb PYK inh
CCOc1cc2[nH]c(=O)n(CCCC(=O)N3CCN(c4ccc(OC)cc4)CC3)c(=O)c2cc1OCC | . | . | . | - | . | -
COc1ccc(C(=O)NCc2nnnn2-c2ccc(C)c(C)c2)cc1 | . | . | . | - | . | -
O=C(CN1CCCC1)Nc1ccc(NC(=O)Nc2ccccc2)cc1 | 39.3 | 54.0 | - | - | - | -
Cc1ccc2c(c1)C(=NC1CCCCC1)c1cc3ccccc3nc1-2 | 51.4 | 40.6 | - | - | - | -
COc1ccccc1C(=O)NCc1nc2cccnc2n1Cc1ccc(F)cc1 | . | . | . | - | . | -
CC(NC(=O)C1CCCN1C(=O)CN)C(=O)O (configuration not stated) | - | - | - | . | . | .
CCOC(=O)[C@@H]1[C@H]2COc3cc(OC)ccc3[C@@H]2N2C(=O)N(c3ccc(Cl)cc3)C(=O)[C@@]12C | 16 | 29 | - | - | - | -
CCCOc1ccc(N2C(=O)CC(N3CCCC(C(=O)N4CCCC4)C3)C2=O)cc1 (configuration not stated) | - | - | - | 35µM | - | -
C=CCOC(=O)N[C@@H](c1cccs1)C(C(C)=O)C(C)=O | . | . | - | . | . | .
O=C(NC1CC1)c1sc2ccccc2c1Cl | 32 | 59 | . | - | - | -
COc1ccc(CC(=O)OCC(=O)NCc2ccc3c(c2)OCO3)cc1OC | . | . | . | . | . | -
O=c1c(O)cc(C2Oc3cc(O)cc(O)c3CC2O)cc2c(C3Oc4cc(O)cc(O)c4CC3O)cc(O)c(O)c12 (configuration not stated) | . | . | 0.89µM | . | . | .
CCCOc1ccc(N2C(=O)CC(SCCN)C2=O)cc1 (configuration not stated) | 50 | 93 | - | 35µM | - | -
O=C(Nc1nc2nccc(-c3ccccc3)n2n1)c1ccccc1 | 22 | - | - | - | - | -
CC(=O)Nc1ccc(NC2=C/C(=N/S(=O)(=O)c3cccs3)c3ccccc3C2=O)cc1 | - | - | ? | - | - | -
Nc1nc(NC(=O)c2ccco2)nn1-c1ccccc1 | 35 | 79 | - | - | - | -
COc1ccc(S(=O)(=O)NCC(c2ccco2)N2CCN(c3ccccc3F)CC2)cc1C (configuration not stated) | . | . | . | - | . | -
CN(C)c1ccc(N2C(=O)CSC2=S)cc1 | 19 | 62 | - | - | - | -
Fc1ccc(-c2nnc(Cc3ccc(Cl)cc3)o2)cc1 | 36 | 59 | - | ? | - | -
Cc1ccc(C)c(NC(=O)Cn2cc(C(=O)C3CCCCC3)c3ccccc32)c1 | . | . | . | - | . | -
COc1ncccc1C(=O)NC1CCCc2c1cnn2-c1cc(C)cc(C)c1 (configuration not stated) | - | - | - | - | - | -
O=C(NCc1ccccc1)c1cc(-c2cccs2)on1 | 42.7 | 77.1 | - | - | - | -
O=C(CCc1nnc(Cc2cccc(C(F)(F)F)c2)o1)NCCc1ccccc1F | 29 | 126 | - | - | - | -
O=C1NC(=O)C(c2ccccc2)N1 (configuration not stated) | . | . | . | . | . | -
Cc1ccc(-c2nn(-c3ccccc3)cc2C(N)=O)o1 | - | - | - | 20µM | - | -
O=C(O)/C=C/C(=O)NCc1ccccc1 | - | - | - | 50µM | - | -
CCCC1CCC(=NNS(=O)(=O)c2ccc(C)c([N+](=O)[O-])c2)CC1 (configuration not stated) | - | - | - | - | - | -

High-throughput results deposited in PubChem by National Center for Advancing Translational Sciences (NCATS).
